The results in this text go back to PubChem BioAssay.

Activity calls are given as the source filed them. Unless noted, no rule for the calls is given here.

Test [1] is described as follows: resazurin metabolic signal in HepG2 cells – cell-based, resazurin fluorescence, 24 h, PK04 Diversity Set, profiling panel (AID 1172). Also: test concentration not given here. To be noted: HepG2 viability, higher = more signal.
Test [2] in a line: budding yeast growth changes without added modifier – OD600, strain BY4716, 24 h, basal condition, primary screen (AID 1173). To be noted: S. cerevisiae BY4716 growth, OD600, 24 h; higher = more signal, called active from +8 up or from −8 down.
Test [3] can be described thus: viability profiling in MM1S myeloma cells – cell-based, resazurin fluorescence, basal, 24 h, PK04 Diversity Set, profiling panel (AID 1174).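 Also: MM1S multiple myeloma cell line; test concentration not given here.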 To be noted: higher = more signal, called active from +8 up or from −8 down. For orientation: Resazurin is reduced to fluorescent resorufin, in cell work by metabolically active cells.
Test [4] has as its target Dihydroorotate dehydrogenase (quinone), mitochondrial (Plasmodium falciparum (isolate 3D7)) (UniProt Q08210). In words: inhibition of P. falciparum DHODH – biochemical, C-terminal His tag, absorbance 600 nm, primary screen (AID 1175).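 Also: recombinant parasite enzyme with a five histidine tag at its C terminus; test concentration not given here.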 To be noted: PfDHODH enzyme, DCIP absorbance 600 nm; higher = more signal, called active from +8 up or from −8 down.
Test [5] is described as follows: inhibition of PAO1 biofilm formation – strain PAO1, LB-PBS medium, absorbance 600 nm, primary screen (AID 1176). Also: test concentration not given here. To be noted: P. aeruginosa PAO1 growth/biofilm, A600, 12 h; higher = more signal.
Test [6] can be described thus: growth modulation of vineyard yeast isolate – strain RM11-1a, OD600, basal, 24 h, primary screen (AID 1177).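 Also: cultures grown under basal conditions with no added stressor; test concentration not given here.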 To be noted: S. cerevisiae RM11-1a growth, OD600, 24 h; higher = more signal, called active from +8 up or from −8 down.
A short description of test [7]: growth of efflux-deficient E. coli DRC39 – strain DRC39, OD650, 24 h, E. coli filamentation inducers, primary screen (AID 1178).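 Also: growth measured as culture turbidity by optical density at 650 nm; test concentration not given here.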 To be noted: E. coli DRC39 acrAB, higher = more signal, called active from +8 up or from −8 down.
Test [8] can be described thus: growth of efflux-deficient E. coli DRC39 – strain DRC39, OD650, 48 h, E. coli filamentation inducers, primary screen (AID 1179).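 Also: screen aims at cell division blockers that make cells filament.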 To be noted: E. coli DRC39 delta-acrAB growth, higher = more signal, called active from +8 up or from −8 down.
Test [9] is described as follows: viability profiling in RPMI8226 myeloma cells – cell-based, resazurin fluorescence, basal, 24 h, PK04 Diversity Set, profiling panel (AID 1180).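 Also: RPMI8826 multiple myeloma cell line at 5000 cells per well; test concentration not given here.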 To be noted: higher = more signal.
Test [10] has as its target E3 ubiquitin-protein ligase XIAP (Homo sapiens) (UniProt P98170). The test is described as follows: small molecules binding XIAP protein – biophysical, small-molecule microarray, fluorescence 635 nm, primary screen (AID 1181).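 Also: score merges 667 nm emission and signal to noise over triplicate slides.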 To be noted: higher = more signal.

E3 ubiquitin-protein ligase XIAP (Homo sapiens), sequence (P98170 whole entry, looked up): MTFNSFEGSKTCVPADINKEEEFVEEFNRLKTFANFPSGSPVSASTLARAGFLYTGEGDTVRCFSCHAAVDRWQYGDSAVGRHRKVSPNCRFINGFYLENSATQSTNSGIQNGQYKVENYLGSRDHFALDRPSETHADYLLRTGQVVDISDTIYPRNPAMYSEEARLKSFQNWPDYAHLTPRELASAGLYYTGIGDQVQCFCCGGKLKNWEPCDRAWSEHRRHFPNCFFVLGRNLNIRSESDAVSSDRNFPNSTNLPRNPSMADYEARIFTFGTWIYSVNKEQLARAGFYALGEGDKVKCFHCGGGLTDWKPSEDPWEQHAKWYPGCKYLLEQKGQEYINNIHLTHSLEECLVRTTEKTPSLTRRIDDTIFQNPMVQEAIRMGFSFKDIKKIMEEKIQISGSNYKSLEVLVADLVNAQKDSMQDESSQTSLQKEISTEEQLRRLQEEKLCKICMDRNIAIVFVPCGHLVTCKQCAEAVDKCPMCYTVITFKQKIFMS
Dihydroorotate dehydrogenase (quinone), mitochondrial (Plasmodium falciparum (isolate 3D7)), sequence (Q08210 whole entry, looked up): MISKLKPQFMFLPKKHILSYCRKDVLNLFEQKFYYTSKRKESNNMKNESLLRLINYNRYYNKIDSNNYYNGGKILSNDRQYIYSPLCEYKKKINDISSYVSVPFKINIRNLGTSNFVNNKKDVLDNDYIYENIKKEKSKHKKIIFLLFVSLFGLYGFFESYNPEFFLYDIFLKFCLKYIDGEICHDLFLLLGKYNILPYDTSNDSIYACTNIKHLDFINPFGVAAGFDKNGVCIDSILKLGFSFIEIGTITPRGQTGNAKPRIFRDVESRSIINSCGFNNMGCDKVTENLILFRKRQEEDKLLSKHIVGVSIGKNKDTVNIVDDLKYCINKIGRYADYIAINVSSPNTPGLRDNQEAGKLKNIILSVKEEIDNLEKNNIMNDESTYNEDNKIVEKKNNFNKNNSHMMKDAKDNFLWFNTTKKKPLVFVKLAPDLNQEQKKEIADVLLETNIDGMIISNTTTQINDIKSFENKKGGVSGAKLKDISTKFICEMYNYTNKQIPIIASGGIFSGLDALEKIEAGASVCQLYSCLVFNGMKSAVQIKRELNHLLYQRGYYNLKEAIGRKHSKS

In the case of `COC(=O)[C@@]1(Cc2ccc(F)cc2)[C@H]2c3cc(C(=O)N4CCCC4)n(C[C@H](O)CO)c3C[C@H]2CN1C(=O)c1ccccc1`, the z-score in [1] was -0.462; in [2] it was 0.897 (inactive); in [3], -0.765 (inactive); in test [5], 0.812 (inactive); in test [6], -0.108 (inactive); in test [7], -0.645 (inactive). The z-score is -0.0414 (inactive) in test [8] and -0.797 in [9]. The composite z-score in test [4] was -0.323 (inactive); in test [10], 0.0811.

`COC(=O)c1ccc(OC)c(/C=C\CC(OC(=O)c2ccncc2)c2ccccc2)c1` (stereo not given): the z-score was 0.887 in [1]; -2.06 (inactive) in test [2]; 0.514 (inactive) in test [3]; 0.792 (inactive) in [5]; -2.69 (inactive) in [6]; 2.57 (inactive) in [7]. In addition, the z-score in test [8] was 1.49 (inactive); in [9], 0.525. Further, the composite z-score in test [4] is -6.33 (inactive); in [10], 0.0774.

Take `O=C1NC(=O)C2C1C=CC(C(O)c1ccc(F)cc1)N2Nc1ccc(Cl)cc1Cl` (stereo not given): the z-score in test [1] is -2.15; in test [2], -16.3 (active); in [3], -1.28 (inactive); in test [5], 1.06 (inactive); in [6], -8.86 (active); in test [7], -0.2 (inactive). Further, the z-score in [8] was -1.52 (inactive); in [9], -1.79. The figures for the composite z-score in test [4] and in test [10] were 0.827 (inactive) and 0.285, respectively.

Regarding `CCN1C(=O)C2CC(=O)C3C(CN(S(=O)(=O)c4ccc(C)cc4)C3c3ccc(C)cc3)C2C1=O` (stereo not given), the z-score was -0.733 in test [1]; 0.728 (inactive) in test [2]; -0.631 (inactive) in test [3]; -0.144 (inactive) in [5]; 0.5 (inactive) in [6]; -0.772 (inactive) in [7]. In addition, the z-score in test [8] was 0.346 (inactive); in [9], -0.627. For the same compound, the composite z-score in test [4] was 0.551 (inactive); in [10], -0.148.

As to `COCCCNC(=O)[C@@]1(Cc2ccccc2I)c2ccccc2C(=O)N(Cc2ccccc2OC)[C@H]1c1ccc(CO)cc1`, the z-score is -0.831 in test [1]; -0.366 (inactive) in test [2]; -0.0499 (inactive) in test [3]; 0.18 (inactive) in [5]; 1.06 (inactive) in test [6]; -0.033 (inactive) in test [7]. Moreover, the z-score in test [8] is -0.113 (inactive); in test [9], 0.317. In addition, the figures for the composite z-score in [4] and in test [10] were 0.671 (inactive) and 0.0506, respectively.

Take `COC(=O)[C@@]1(Cc2ccccc2)[C@H]2c3cc(C(=O)N(C)C)n(CCF)c3C[C@H]2CN1C(=O)c1ccccc1`: the z-score was -0.537 in test [1]; 1.34 (inactive) in [2]; -0.878 (inactive) in test [3]; 0.715 (inactive) in test [5]; 0.155 (inactive) in test [6]; -0.407 (inactive) in test [7]. Also, the z-score is 0.0857 (inactive) in test [8] and -0.329 in test [9]. The composite z-score in test [4] was 0.288 (inactive); in [10], 0.0635.

As for `COCCCNC(=O)[C@@]1(Cc2ccccc2I)c2ccccc2C(=O)N(Cc2ccccc2C(F)(F)F)[C@H]1c1ccc(CO)cc1`, the z-score in test [1] was 0.331; in test [2], -0.088 (inactive); in [3], 0.377 (inactive); in test [5], -0.963 (inactive); in test [6] it was 1.38 (inactive); in test [7], 0.309 (inactive). Moreover, the z-score is 0.324 (inactive) in test [8] and 0.426 in test [9]. Moreover, the composite z-score in test [4] was 0.543 (inactive); in [10], -0.223.

In the case of `COc1ccc(C(=O)Nc2ccc(CN3C(=O)[C@]4(O[C@H](CC(=O)N(CCO)Cc5ccccc5)[C@@H]([Si](C)(C)c5ccc(OC)cc5)[C@@H]4C)c4ccccc43)cc2)cc1`, the z-score was -1.18 in test [1]; 0.352 (inactive) in test [2]; -1.94 (inactive) in test [3]; 0.671 (inactive) in test [5]; 2.51 (inactive) in [6]; -0.225 (inactive) in test [7]. In addition, the results for the z-score in test [8] and in [9] were -0.575 (inactive) and -1.84, respectively. For the same compound, the composite z-score in [4] is -0.633 (inactive); in [10], -0.209.

In the case of `COC(=O)C(CC#Cc1ccc2c(c1)[C@]1(C(=O)N2)[C@H](c2ccc(OCCO)cc2)N2[C@H](c3ccccc3)[C@H](c3ccccc3)OC(=O)[C@H]2[C@@H]1C(N)=O)C(=O)OC`, the z-score in test [1] is -0.156; in test [2], 1.17 (inactive); in [3], -0.551 (inactive); in test [5], 2.88 (inactive); in test [6] it was 2.32 (inactive); in test [7], 0.448 (inactive). For the same compound, the z-score in test [8] is 0.287 (inactive); in [9] it was -1.43. The composite z-score is -1.24 (inactive) in test [4] and 0.13 in [10].

Take `O=C1OCC=C[C@H]2OC34C=CCN(Cn5nnc6ccccc65)C(=O)[C@H]3N(CCO)C(=O)[C@@H]4[C@@H]12` (stereo not given in full): the z-score in test [1] is -0.779; in test [2], 0.818 (inactive); in [3] it was -0.176 (inactive); in test [5], -0.332 (inactive); in test [6], -0.581 (inactive); in test [7] it was 0.0034 (inactive). For the same compound, the values for the z-score in test [8] and in [9] were -0.0669 (inactive) and -0.256, respectively. The composite z-score in test [4] is -0.642 (inactive); in test [10], -0.0749.

For the compound `CCCC1(C(=O)OC)C=C2C(=C(C(C)C)C(=O)C2C)CN1` (stereo not given), the z-score in [1] was -0.964; in test [2], 1.67 (inactive); in test [3], -1.13 (inactive); in test [5], 0.495 (inactive); in test [6], 0.391 (inactive); in test [7], -0.314 (inactive). In addition, the z-score is 0.0752 (inactive) in test [8] and -1.44 in test [9]. For the same compound, the composite z-score in [4] is -1.05 (inactive); in [10], 0.227.

Regarding `C=CCOC(=O)[C@@H]1[C@H]2C(=O)O[C@H](c3ccccc3)[C@H](c3ccccc3)N2[C@H](c2ccc(OCCOC(=O)[C@H]3C[C@H]4C(=O)N[C@@H](CCCCN(C)C)C(=O)N4[C@H]3c3cccc(OCCO)c3)cc2)[C@@]12C(=O)Nc1ccccc12`, the z-score in test [1] was 0.594; in [2] it was 0.756 (inactive); in test [3], 0.75 (inactive); in [5], -0.475 (inactive); in test [6], 0.237 (inactive); in test [7], 0.292 (inactive). For the same compound, the z-score in [8] is 0.352 (inactive); in test [9], 0.835. Besides, the composite z-score in test [4] was 0.0193 (inactive); in test [10] it was -0.0102.
